# An excerpt weighted towards active compounds, which were near 19% of everything screened.
# TDP1 cell CPT – growth inhibition of DT40 Tdp1-/-;hTDP1 cells with camptothecin (screen for TDP1 inhibitors) | 420,000 tested, 12% active | Potency, µM (highest dose often 46.2 µM), usual class: inhibitors | chicken DT40 Tdp1-/-;hTDP1 cells + 20 nM CPT, ATP luminescence, 48 h; note: nearly all actives have a fitted effect of over 55% in size
#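 Chicken DT40 Tdp1-/- cells stably complemented with human TDP1 were seeded at 400 cells/well in medium containing 20 nM camptothecin, exposed to pin-transferred compounds, and grown at 37 °C for at least 48 hr. Viability was read as ATP luminescence.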
# ELG1 repair inh – ELG1-dependent DNA repair inhibition | Potency, µM (top dose mostly 46.1 µM), most hits filed as inhibitors | AID 504467 | 330,000 tested, 2.3% active | HEK293T ELG1-luciferase reporter, luminescence, 16 h; DNA damage induced by 5-fluorouridine; note: nearly all actives have a fitted effect of over 55% in size
#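 5-Fluorouridine DNA damage + compound/DMSO, 2,000 cells/well, 16 h, 37 °C/5% CO2. ONE-Glo, 30 min RT, luminescence. Readout = decrease in reporter signal.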
# TDP1 block – TDP1 (human) enzyme inhibition. recombinant TDP1, AlphaScreen DNA substrate cleavage. Potency, µM (top dose mostly 130 µM), usual class: inhibitors. 350,000 tested, 0.28% active. AID 485290; note: nearly all actives have a fitted effect of over 40% in size
# Target sequence (Q9NUW8 whole entry, looked up): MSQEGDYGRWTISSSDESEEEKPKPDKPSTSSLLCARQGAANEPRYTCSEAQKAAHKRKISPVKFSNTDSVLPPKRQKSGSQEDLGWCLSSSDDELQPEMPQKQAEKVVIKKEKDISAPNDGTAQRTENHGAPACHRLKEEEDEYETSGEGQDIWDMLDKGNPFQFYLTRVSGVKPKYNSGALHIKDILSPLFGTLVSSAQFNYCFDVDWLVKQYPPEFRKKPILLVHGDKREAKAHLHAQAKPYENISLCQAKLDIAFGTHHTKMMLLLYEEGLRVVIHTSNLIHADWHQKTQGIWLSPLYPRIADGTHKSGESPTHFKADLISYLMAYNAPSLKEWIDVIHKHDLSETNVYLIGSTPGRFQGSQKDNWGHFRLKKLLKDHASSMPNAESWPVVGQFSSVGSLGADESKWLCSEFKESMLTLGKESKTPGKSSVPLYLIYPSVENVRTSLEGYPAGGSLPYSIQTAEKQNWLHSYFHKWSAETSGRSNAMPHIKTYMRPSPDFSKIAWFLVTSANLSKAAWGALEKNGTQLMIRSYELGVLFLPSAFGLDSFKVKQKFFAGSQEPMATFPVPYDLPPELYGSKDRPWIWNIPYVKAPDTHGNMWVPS
#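 Enzyme-compound mixtures sat 15 min at room temperature, followed by a 5 min reaction with 15 nM final substrate and 10 min with AlphaScreen beads. Recombinant human Tdp1 was used at 1 nM final.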
# DT40 TDP1 no CPT – qHTS for Inhibitors of human tyrosyl-DNA phosphodiesterase 1 (TDP1): qHTS in cells in absence of CPT; 420,000 tested, 15% active; Potency, µM (highest dose often 46.2 µM), most hits filed as inhibitors; DT40 Tdp1-/- hTDP1 cells, no CPT, ATP luminescence, 48 h; AID 686978, 2013; note: nearly all actives have a fitted effect of over 55% in size
#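 Chicken DT40 Tdp1-/- cells stably complemented with human TDP1 were seeded at 400 cells/well with DMSO in place of 20 nM camptothecin. After compound pinning, cells grew at least 48 hr at 37 °C; viability read by CellTiter-Glo luminescence.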
# IL-1B inflam inh – inhibitors of inflammasome signaling (IL-1 beta secretion) | THP-1 LPS/ATP IL-1B secretion, AlphaLISA, 16 h; hits give low values | activity change, % at 57.5 µM | 360,000 tested, 4.7% active; in the data active = activity change below about -50%; inconclusive = mostly about -30% to -49%
#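 THP-1 cells pretreated 1 hr with compounds (up to 57.5 uM final), then stimulated with LPS (250 ng/mL final) plus ATP (1.25 mM final); secreted IL-1B measured by AlphaLISA after 16 hr, decreased signal indicating inhibition.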
# Giardia kill – kills Giardia lamblia. Giardia lamblia trophozoite viability. activity change, % at 7.66 µM, hits read low. 340,000 tested, 0.15% active. AID 540267; in the data active = activity change below about -80%; inconclusive = between about -30% and that limit;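 note: parasites exposed to compound for two days anaerobically before the ATP read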
#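 Anaerobic 48 hrs incubation at 37 deg C of 100 trophozoites/well with test compounds; ATPLite 1-Step luminescence, 15-30 min RT, reports cellular ATP as viability.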
# Hits are given with their value; n = inactive; u = inconclusive; x = no result given; [ ] = dose if it differs, or a comment. Unless noted, calls come from the whole dose curve; as a rule, active = well fitted curve in the direction sought with a large enough effect; inconclusive = small, poorly fitted or top-dose-only effect, or another doubt; inactive = no such curve, though single readings can be large; an effect the other way counts as inactive or inconclusive.
SMILES,TDP1 cell CPT,ELG1 repair inh,TDP1 block,DT40 TDP1 no CPT,IL-1B inflam inh,Giardia kill
CSc1nc2sc3c(c2c(=O)n1-c1ccc(C)c(Cl)c1)CCN(C(C)=O)C3,u,x,n,14.6µM,x,x
COc1ccc(N2Cc3cccc(C(=O)Nc4ccc(Cl)cc4)c3C2=O)cc1,8.2µM,x,n,20.6µM,x,x
O=C(Nc1ccc(Cl)c([N+](=O)[O-])c1)c1ccc(NCCCN2CCOCC2)c([N+](=O)[O-])c1,2.3µM,n,n,2.3µM,n,u
COc1ccc(NC(=O)C2CCN(S(=O)(=O)c3ccc(N4CCCC4=O)cc3)CC2)c(OC)c1,u,n,n,n,n,n
CC1(C)CC(=O)C2=C(C1)NC(Nc1nc3ccccc3o1)=NC2c1ccccc1Cl (stereo not given),5.62µM,x,n,7.08µM,x,n
COc1ccc(C2CCCN2C(=O)Nc2ccc(C)c(C)c2)cc1OC (stereo not given),n,u,n,n,n,n
O=C(Nc1ccc(Br)cc1)C1CCCN1S(=O)(=O)c1cccs1 (stereo not given),20.6µM,u,n,13µM,n,n
COc1ccc(C(C(=O)NC2CCCC2)N(C(=O)c2ccoc2C)c2ccccc2)cc1 (stereo not given),u,n,n,u,n,n
C=CCn1c(SCC(=O)NCc2ccc3c(c2)OCO3)nc2scc(-c3ccc(F)cc3)c2c1=O,u,15µM,n,u,n,n
CCOc1ccc(CNC(=O)CN2N=C(c3ccccc3)CCC2=O)cc1OC,n,x,n,n,x,x
CC1CCN=C(N)S1 (stereo not given),n,x,n,n,n,n
Cc1ccc(NS(=O)(=O)c2ccc(OCC(=O)NCc3ccccn3)cc2)cc1,3.7µM,x,x,4.6µM,n,n
CCCOc1ccccc1C(=O)N1CCC(c2nc3ccccc3s2)CC1,23µM,x,n,10µM,x,x
COC(=O)[C@@]12C[C@@H](CC(=O)N3CCCC3)C(=O)N(CCc3ccc(OC)c(OC)c3)C1=CCC(C)(C)C2,u,x,x,u,n,x
COc1ccc(N2CCN(C(CNS(=O)(=O)c3ccc(OC)c(C)c3)c3ccco3)CC2)cc1 (stereo not given),u,x,n,23.1µM,x,x
O=C(NCc1ccccn1)c1cc(S(=O)(=O)N2CCN(c3ccccc3)CC2)ccc1Cl,10µM,u,n,18µM,n,n
O=C(NCc1nnc2n1CCN(Cc1cccc(Cl)c1)CC2)c1cccc(F)c1,5.17µM,x,x,4.11µM,x,x
O=[N+]([O-])c1ccc(COc2cccc(CNc3ccc(F)cc3)c2)cc1,26µM,n,n,13µM,u,n
O=C(Nc1ccc([N+](=O)[O-])cc1)c1cc(-c2ccccn2)nc2c(Cl)cccc12,u,u,n,u,n,n
NC[C@H]1O[C@H](O[C@H]2[C@H](O)[C@@H](O[C@H]3O[C@H](CO)[C@@H](O)[C@H](N)[C@H]3O)[C@H](N)C[C@@H]2N)[C@H](O)[C@@H](O)[C@@H]1O,n,x,x,u,x,x
O=C(COc1ccc2ccccc2c1)N/N=C/C1CC=CCC1 (stereo not given),n,n,n,n,n,n
COc1ccc(CCNC(=O)CSc2nc3nc(C)c(Cc4ccc(C)cc4)c(C)n3n2)cc1OC,u,x,n,20.6µM,x,x
CC(C)(C)OC(=O)NS(=O)(=O)Nc1ccccc1Br,x,x,n,x,x,n
CCOC(=O)N1CCN(C(=O)CCN2C(=O)/C(=C\c3ccc(OC)c(OC)c3)SC2=S)CC1,n,x,x,n,n,x
O=C(Nc1ccncc1)c1c(Cl)cccc1Cl,9.2µM,u,x,u,-60.8,u
Cn1nc(C(F)(F)F)c(-c2ccc(Br)cc2)c1NC(=O)c1cccnc1,u,n,n,13µM,n,n
COc1cc(OC)cc(C(=O)NCC(=O)NCCN2C(=O)S/C(=C\c3ccccc3Cl)C2=O)c1,u,n,n,u,n,n
CSCC(=O)NC1CCCc2c1cnn2-c1ccc(C)c(C)c1 (stereo not given),n,n,n,u,n,n
